For 97 compounds, inhibition results are on record in PubChem BioAssay AID777 (Sanford-Burnham Center for Chemical Genomics, 2007).

Screen size: about 96,000 compounds; about 19,000 (20%) were called active.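 How the source made its calls: active means blocking of liver enzyme CYP2C9 beyond about 50% at 5 µM (limit read from the data); inactive means the rest.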 Only a sample is shown.

As usually defined, the inhibition is the relative decrease from the control value, in per cent.

The target of this assay is Cytochrome P450 2C9 (Homo sapiens) (UniProt P11712). Put plainly: blockers of cytochrome P450 2C9 activity – biochemical, luminescence, ADME assay, primary screen (AID 777). As to conditions: CYP2C9 Supersomes, luciferin-H conversion, at 5 µM, stronger effect = higher value.
Cytochrome P450 2C9 (Homo sapiens), sequence (P11712 whole entry, looked up): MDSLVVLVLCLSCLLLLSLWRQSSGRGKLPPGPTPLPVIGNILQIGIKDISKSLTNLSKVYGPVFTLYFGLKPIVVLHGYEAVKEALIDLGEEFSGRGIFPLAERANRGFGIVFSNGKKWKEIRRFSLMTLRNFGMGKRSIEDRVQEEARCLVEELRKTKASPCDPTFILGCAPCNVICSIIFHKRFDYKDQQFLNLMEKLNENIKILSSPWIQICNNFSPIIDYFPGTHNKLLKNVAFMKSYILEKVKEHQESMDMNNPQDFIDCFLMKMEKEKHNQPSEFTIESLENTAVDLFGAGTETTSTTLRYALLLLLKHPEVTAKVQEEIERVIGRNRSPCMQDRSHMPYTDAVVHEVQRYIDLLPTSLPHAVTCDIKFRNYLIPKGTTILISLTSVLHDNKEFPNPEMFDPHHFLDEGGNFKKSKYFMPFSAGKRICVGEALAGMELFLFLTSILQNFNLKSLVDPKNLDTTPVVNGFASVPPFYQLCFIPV
Consider `COc1ccc2c(c1)C(C)=CC(C)(C)N2C(=O)CNCc1ccc2c(c1)OCO2`, for which the inhibition is 77.9% (active).

In the case of `CCn1cc(C(=O)N2CCN(Cc3ccc4c(c3)OCO4)CC2)c2cc(OC)c(OC)cc2c1=O`, the inhibition was -44.4% (inactive).

Take `COc1ccc(C(=O)/C=C/Nc2ccccn2)cc1`: the inhibition is -6.6% (inactive).

As to `COCCN(C(=O)CCC(=O)Nc1ccccn1)C(C(=O)NCCC(C)C)c1ccc(OC)cc1` (configuration not stated), the inhibition is 52% (active).

Turning to `COc1ccc(C(C(=O)NCc2ccccc2)N(Cc2cccs2)C(=O)c2cnccn2)cc1` (configuration not stated), the inhibition was 34% (inactive).

Regarding `CCOC(=O)C(CC)Sc1ncnc2c1nnn2-c1ccc(F)cc1` (configuration not stated), the inhibition was 8.9% (inactive).

On to `O=C(Nc1ccccc1Cl)N1CCN(c2ccc3nncn3n2)CC1`, for which the inhibition is 37.8% (inactive).

In the case of `CCC(=O)N(C)C(c1ccccc1Cl)c1nnnn1-c1c(C)cccc1C` (configuration not stated), the inhibition is 18.4% (inactive).

Turning to `CCOC(=O)c1c(NC(=O)CSc2nnc(C)c(=O)[nH]2)sc2c1CCC2`, the inhibition is 98.9% (active).

With `CCOC(=O)c1c(NC(=O)CCCN2CCOCC2)sc2c1CC(C)(C)OC2`, the inhibition was 18.7% (inactive).

Take `CCOC(=O)c1c(NC(=O)CSc2nnc(CN3CCOCC3)n2C)sc2c1CCCC2`: the inhibition is 75.6% (active).

Turning to `CCCOC(=O)Nc1sc2c(c1C(=O)OCC)CCC2`, the inhibition was 19.7% (inactive).

On to `NC(=O)c1c(NC(=O)CSc2nnc(-c3ccco3)n2N)sc2c1CCCC2`, for which the inhibition is 44% (inactive).

With `CCc1ccc(C(=O)CSc2nnc(C)c(=O)[nH]2)cc1`, the inhibition was 49.5% (inactive).

Consider `COCCNCCOCCOc1cccc(OC)c1`, for which the inhibition is 12.5% (inactive).

In the case of `Clc1ccccc1-c1cc(COc2ccc3ccccc3c2)no1`, the inhibition is -11% (inactive).

As for `CC(C)NS(=O)(=O)c1ccc(NC(=O)C2CCCCC2)cc1`, the inhibition was 4.3% (inactive).

Regarding `CC(C)(C)NS(=O)(=O)c1ccc(NC(=O)NC2CCCCC2)cc1`, the inhibition was 18.1% (inactive).

Consider `CCOC(=O)[C@H]1CCC[C@@H](NS(=O)(=O)c2ccc(NC(C)=O)cc2)C1`, for which the inhibition was 80.1% (active).

Consider `CC(C)OCCCNC(=O)CNC(=O)c1cccs1`, for which the inhibition was 10.8% (inactive).

Take `OC(c1ccccc1)c1nccn1Cc1ccccc1` (configuration not stated): the inhibition is 10.1% (inactive).

In the case of `O=C1c2ccccc2C(=O)N1CC1c2ccccc2CCN1S(=O)(=O)c1ccccc1` (configuration not stated), the inhibition was 27.5% (inactive).

Turning to `COc1cc(C(O)c2nc3ccccc3n2C)cc(OC)c1OC` (configuration not stated), the inhibition was 35.4% (inactive).

Regarding `CCCn1c(C(O)c2ccc(OCC)cc2)nc2ccccc21` (configuration not stated), the inhibition was 43% (inactive).

For `CCCn1c(C(O)c2cc(OC)ccc2OC)nc2ccccc21` (configuration not stated), the inhibition was 57.7% (active).

Take `O=C(O)CSCNC(=O)CC12CC3CC(CC(C3)C1)C2`: the inhibition is 10.4% (inactive).

As to `COc1ccc(C(=O)Nc2ncc3c(n2)-c2ccccc2CC3)cc1`, the inhibition is 5.5% (inactive).

In the case of `CCOC(=O)C(=CNc1cccc(C)n1)C(=O)OCC`, the inhibition was 5.3% (inactive).

Turning to `O=P(O)(CP(=O)(c1ccccc1)c1ccccc1)c1ccccc1`, the inhibition was -3.1% (inactive).

Consider `COc1ccc(OC)c(NC(=O)CN2CCN(C(=O)c3ccco3)CC2)c1`, for which the inhibition is 2.7% (inactive).

Turning to `COc1ccc(NC(C)=O)cc1NC(=O)CN1CCN(c2ccccn2)CC1`, the inhibition was 6.5% (inactive).

On to `COc1ccc(NC(C)=O)cc1NC(=O)CN1CCN(C2c3ccccc3-c3ccccc32)CC1`, for which the inhibition is 79% (active).

As to `Cc1ccc(N2C(=O)CC(NCc3ccc4c(c3)OCO4)C2=O)cc1Cl` (configuration not stated), the inhibition is 76.5% (active).

On to `Cc1ccc(CC2CC(=O)N(c3ccc4c(c3)OCCO4)C2=O)cc1` (configuration not stated), for which the inhibition is 19.5% (inactive).

Consider `O=CN1CCN(C2CC(=O)N(c3ccc4c(c3)OCO4)C2=O)CC1` (configuration not stated), for which the inhibition is -50.5% (inactive).

`CCc1ccc2nc3sc(C(=O)Nc4nnc(CC)s4)c(N)c3cc2c1`: the inhibition is 31.5% (inactive).

For `O=C(NCCCN1CCOCC1)c1cnn2c(-c3ccccc3)cc(-c3ccccc3)nc12`, the inhibition was 7.3% (inactive).

On to `Cc1cccc(N2CCN(C(=O)c3cnn4c(C(F)F)cc(-c5ccccc5)nc34)CC2)c1C`, for which the inhibition was 93.5% (active).

As to `O=C(O)c1cnn2c(C(F)(F)F)cc(-c3ccccc3)nc12`, the inhibition was 18.5% (inactive).

`CC1CC(C)CN(C(=O)CSc2nnc(CSc3ncccn3)n2C)C1` (configuration not stated): the inhibition was -5.7% (inactive).

`CCOc1cc(-c2nc3cc(C)ccn3c2NCC2CCCO2)ccc1O` (configuration not stated): the inhibition was 8.6% (inactive).

Take `O=C1c2ccccc2NC(c2ccc(-c3cccc(Cl)c3)o2)N1O` (configuration not stated): the inhibition is 52.4% (active).

With `COc1ccc(-n2ncc3c(N4CCCc5ccccc54)ncnc32)cc1`, the inhibition is 1.2% (inactive).

On to `COc1ccc(N2C(=O)CCC(C(=O)Nc3ccccn3)C2c2ccc(OC)c(OC)c2)cc1` (configuration not stated), for which the inhibition was 2.6% (inactive).

For `COc1ccc(N2C(=O)C3CCCN3C2c2cccs2)cc1` (configuration not stated), the inhibition was 31.3% (inactive).

As for `O=C(N/N=C/c1ccc(O)cc1)/C(=C/c1ccc([N+](=O)[O-])cc1)NC(=O)c1ccccc1`, the inhibition was -2.6% (inactive).

Consider `CCOC(=O)c1cccc(NC(=O)CN(c2ccc(C)cc2)S(=O)(=O)c2c(C)noc2C)c1`, for which the inhibition was 65.9% (active).

Take `CCN(c1ccc2c(c1)OCO2)S(=O)(=O)c1cc(Br)cc2c1N(C(=O)C1CC1)CC2`: the inhibition was 33.6% (inactive).

In the case of `O=C(c1cccc(C(=O)N2CCN(c3ccc(F)cc3)CC2)c1)N1CCN(c2ccc(F)cc2)CC1`, the inhibition was 84.6% (active).

As for `Cc1nc(NC(=O)CN(C)S(=O)(=O)c2ccc(Cl)cc2)sc1C`, the inhibition was 61.3% (active).

As to `CCOc1ccc(CNC(=O)C2CC(=O)N(C3CCCC3)C2)cc1OC` (configuration not stated), the inhibition is 7.1% (inactive).

Regarding `CC(=O)Nc1nc(C)c(Cc2ccccc2)c(=O)[nH]1`, the inhibition was -0.9% (inactive).

On to `CC(C)Cc1ccc(S(=O)(=O)N2CCN(C(=O)c3ccco3)CC2)cc1`, for which the inhibition was 17% (inactive).

In the case of `COc1ccc(C(F)(F)F)cc1N/C=C\c1nnnn1-c1ccc(C)cc1`, the inhibition was 44.6% (inactive).

As for `C#CCN1CC(C)/C(=N/O)CC1C` (configuration not stated), the inhibition is -28.8% (inactive).

As for `CN(CCCC(=O)Nc1nccs1)S(=O)(=O)c1ccc(Cl)cc1`, the inhibition was 38.4% (inactive).

For the compound `COc1ccc(NC(=O)CN(C)S(=O)(=O)c2ccccc2)cc1OC`, the inhibition was 21.2% (inactive).

Take `CC1=NN(Cc2ccccc2)C(=O)/C1=C/c1ccc(N(C)C)cc1`: the inhibition was 14.4% (inactive).

As for `Cc1cc(C)c2c(-n3cccc3)c(NC(=O)OCc3ccccc3)sc2n1`, the inhibition is 13.2% (inactive).

Regarding `Cc1cc(C)nc(NC2=NCC(=O)N2c2ccc(Cl)cc2)n1`, the inhibition is -8.5% (inactive).

For the compound `CSc1ccc(S(=O)(=O)Nc2cccc(F)c2)cc1`, the inhibition is 93.8% (active).

Consider `O=C(Cn1nnc(-c2ccc3c(c2)OCO3)n1)NCc1ccco1`, for which the inhibition was 16.6% (inactive).

For the compound `O=C(c1cc(-c2cccs2)on1)N1CCCCC1`, the inhibition is -21.4% (inactive).

On to `O=C(Nn1cc(C(=O)N2CCN(c3ccccc3F)CC2)c2ccccc2c1=O)c1cnccn1`, for which the inhibition was 20.7% (inactive).

As to `CCn1c(Cc2ccccc2)nnc1SCC(=O)Nc1ccccc1`, the inhibition is 4% (inactive).

Regarding `O=C(NCc1ccccc1)[C@@H]1CSC2c3ccccc3C(=O)N21` (some centres not stated), the inhibition is 67.1% (active).

`CC1CCN(C(NC(=O)c2ccco2)C(=O)c2ccccc2)CC1` (configuration not stated): the inhibition is 71.6% (active).

For the compound `CCOc1ccc(-c2cn(S(=O)(=O)c3cccc4nsnc34)nc2N)cc1`, the inhibition is 62.6% (active).

For `O=C(OCN1C(=O)c2ccccc2C1=O)/C(=C\c1ccco1)NC(=O)c1ccccc1`, the inhibition is 14% (inactive).

Regarding `CC1(C)C/C(=C(/C#N)C(N)=O)CCO1`, the inhibition is -18.3% (inactive).

With `Cc1nnc(SCC(=O)NC2CCCC2)s1`, the inhibition was 11.5% (inactive).

As to `C=CCn1c(COc2cccc3cccnc23)nnc1SCC(=O)OC`, the inhibition was -306% (inactive).

Turning to `CCc1c(C)[nH]c(=S)c(C#N)c1C`, the inhibition was 16% (inactive).

As for `CSc1nnc2c(n1)OC(c1ccsc1)N(C(C)=O)c1ccccc1-2` (configuration not stated), the inhibition was 10% (inactive).

As to `CCC1SC2=NCCN2C1(O)c1ccc(Cl)cc1` (configuration not stated), the inhibition was 30.8% (inactive).

`Cc1c(C#N)c(NC(=O)c2ccccc2)n(Cc2ccccc2)c1C`: the inhibition was 60.7% (active).

For the compound `COc1ccc(-c2nnn(Cc3nc(N)nc(N4CCCCC4)n3)n2)cc1`, the inhibition is 17.3% (inactive).

For the compound `CC1CC(C)CN(CC(=O)Nc2ccc(S(N)(=O)=O)cc2)C1` (configuration not stated), the inhibition was 15.7% (inactive).

With `Cc1cccc(NC(=O)CSc2nnc(CCCCCNC(=O)OC(C)(C)C)o2)c1C`, the inhibition is 67.6% (active).

Take `O=C(Cn1cnc2c(cnn2-c2ccccc2)c1=O)NCc1ccccc1`: the inhibition was -7.3% (inactive).

On to `CCOC(=O)c1sc(=S)n2c1[nH]c(=O)c1ccc(C(=O)OC)cc12`, for which the inhibition was 42.1% (inactive).

Consider `CCOc1cc2[nH]c(=S)n(Cc3ccc(C(=O)NCCOC)cc3)c(=O)c2cc1OCC`, for which the inhibition is -7.8% (inactive).

On to `COc1cc2[nH]c(=S)n(CCN3CCCCC3C)c(=O)c2cc1OC` (configuration not stated), for which the inhibition is 23.6% (inactive).

For the compound `COc1ccc2nc(N3CCCC(O)C3)c(C#N)cc2c1` (configuration not stated), the inhibition is 63.9% (active).

On to `Cc1cccc(OCCCC(=O)Nc2ccc(S(=O)(=O)N3CCCC3)cc2)c1`, for which the inhibition was 65.2% (active).

As for `S=c1[nH]nc2c3c4c(sc3ncn12)CCCC4`, the inhibition is 20.5% (inactive).

For `CCN(c1ccccc1)S(=O)(=O)c1ccc(C(=O)Nc2nccs2)cc1`, the inhibition was 23.3% (inactive).

As for `O=C(CCCN1C(=O)c2cccc3cccc(c23)C1=O)N1CCN(Cc2ccc3c(c2)OCO3)CC1`, the inhibition was -138% (inactive).

Regarding `COCCCn1c(SCc2cccc(OC)c2)nc2cc(OC)c(OC)cc2c1=N`, the inhibition was 71.3% (active).

Consider `CN1CCN(Cc2c(O)ccc3c2oc(=O)c2ccccc23)CC1`, for which the inhibition was -22.3% (inactive).

For the compound `COc1ccc(-c2c3c(=O)n(C)c(=O)n(C)c3cn2-c2cccc(OC)c2)cc1`, the inhibition was 4.2% (inactive).

For `COc1ccc(N2CCN(C3CC(=O)N(c4ccc5c(c4)OCCO5)C3=O)CC2)cc1` (configuration not stated), the inhibition is -1% (inactive).

Consider `Cc1onc(-c2c(Cl)cccc2Cl)c1C(=O)c1c[nH]c(C(=O)NC2CC2)c1`, for which the inhibition was 7.6% (inactive).

In the case of `COc1ccc(Cl)cc1C(=O)Nc1ccc(N(C)C(C)=O)cc1`, the inhibition was -206% (inactive).

Regarding `COc1ccccc1NC(=O)C1=C(C)NC2=C(C(=O)CCC2)C1c1ccc(C)o1` (configuration not stated), the inhibition is 10.7% (inactive).

Consider `FC(F)(F)c1cc(C(F)(F)F)c2ccc(N3CCN(c4ccccc4)CC3)nc2n1`, for which the inhibition was -7.6% (inactive).

Consider `CCOC(=O)c1cc2cc(C)ccc2[nH]1`, for which the inhibition was 13.9% (inactive).
